# Measured values reported in PubChem BioAssay AID624291 (National Center for Advancing Translational Sciences (NCATS), 2012).
# About 220 (0.063%) of roughly 350,000 compounds were called active. Another 4% or so got no clear call; they are omitted. This is one part of a sample in which actives are shown more often than they occur. Calls come from the whole dose curve; as a rule, active = well fitted activation curve with a large enough effect; inconclusive = small, poorly fitted or top-dose-only effect; inactive = no such curve, though single readings can be large or run the other way.
# Assay: qHTS for Activators of Integrin-Mediated Alleviation for Muscular Dystrophy; note: nearly all actives have a fitted effect of over 60% in size;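 for activation: 100% = response of the positive control SU9516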
# Conditions: alpha7betagal myoblasts, beta-gal FDG fluorescence, 48 h; series mostly up to 38.3 µM; activation: at the top concentration
# From the text: Integrins are a diverse family of transmembrane cell surface receptors that mediate interactions between cells and the extracellular matrix. These heterodimeric proteins are composed of alpha and beta subunits and the a7b1 interacts with laminin in the extracellular matrix and actin of the cell cytoskeleton. Both chains contribute to ligand binding, but the alpha chain mediates the specificity of the interaction. The alpha7beta1 integrin is a major laminin receptor in skeletal, cardiac and vascular smooth muscle. Mutations in the alpha7 integrin gene are responsible for muscular dystrophy in both humans and mice. The alpha7beta1 integrin is also a major modifier of muscle disease progression in various muscle diseases including Duchenne muscular dystrophy, Fukuyama muscular dystrophy and merosin deficient congenital muscular dystrophy type 1A. […] Transcriptional regulation of the alpha7 integrin gene is poorly understood and probably involves multiple transcription factors. The goal of identifying small molecules that enhance alpha7 integrin expression is two-fold: firstly, such molecules would help us gain insight into the complex transcriptional control of alpha7 integrin. It is known that alpha7 integrin expression is tightly controlled during various stages of development, disease and in response to external stimuli. The second goal of the project is to translate the above finding into a therapeutic strategy for muscular dystrophy. […] Thus this project aims to discover small molecule probes that would not only help in gaining a better understanding of the complex regulatory mechanism of alpha7 integrin expression, but also lead to development of pharmacological agents to fight muscular dystrophy. NIH Chemical Genomics Center [NCGC] NIH Molecular Libraries Probe Centers Network [MLPCN] MLPCN Grant: NS058429 Assay Submitter (PI): Dean Burkin, University of Nevada School of Medicine
# A total of 250 alpha7betagal+/- myoblasts at passage 13 were dispensed using a mulitdrop from Thermo into black low base tissue culture treated microclear aurora plates in 6 ul media containing DMEM without phenol, 5% FBS, 1x GluMax and 1x Penicillin/Streptomycin. The plates were incubated 16-24 hr at 37C, 5% CO2, 95% humidity covered with low evaporation stainless steel lids from Kalypsys. Compounds were then dispensed using a Kalypsys pintool to deliver 23 nl/well compounds in DMSO (diluted into 6 uL resulting in a 1:260 dilution of compound). The control compound used was the cdk2 inhibitor SU9516 from Tocirs (found in the initial LOPAC screen). The plates were incubated for 48 hours at 37C, 5% CO2, 95% humidity using the same stainless steel lids. After incubation with compound, 5 ul of the media was aspirated using the Kalypsys washer/dispenser and 3 ul of the Mammalian Protein Extraction Reagent (MPER) lysis buffer (Thermo Fisher) was added. The plates were spun at 2000 rpms to remove bubbles and an initial capture was acquired on the Viewlux (Perkin Elmer) with exciation at 480 nm and emission at 540 nm for 25 seconds to omit any auto fluorescent compounds. The plates were then incubated for 10 minutes at room temperature. After incubation, 3 ul of 125 uM Fluorescein di-galactoside (FDG) (Marker Gene Technologies) diluted in PBS with 2 mM MgCl2 and 0.2% betamercaptoethanol (BME) was added, the plates were spun at 2000 rpms and incubated for 30 minutes at room temperature. The plates were again read on the Viewlux with exciation at 480 nm and emission at 540 nm for 25 seconds.
# Potency is the fitted concentration of half-maximal effect.
Compound,activation,Potency
Cc1ccn2c(-c3csc(Nc4ccc(C(=O)O)cc4)n3)c(C)nc2c1,-1.17% (inactive),–
O=C(OCc1ccccc1)N1CCC2CC1c1ccc(-c3ccc4c(c3)OCO4)cc12 (stereo not given),-15.9% (inactive),–
Cc1ccn(CC(=O)NC2CCCN(Cc3ccccc3F)C2)n1 (stereo not given),-2.09% (inactive),–
COc1ccc(CNS(=O)(=O)c2cc3c4c(c2)CCN4C(=O)CC3)cc1,20.1% (inactive),–
CN1CCN(c2ccncc2S(=O)(=O)N2CCCC2)CC1,-15.2% (inactive),–
Cc1ccc(-c2ccc(CN3C(C(C)C)C(=O)N(Cc4cn(CCC5OCCCO5)nn4)CCS3(=O)=O)cc2)cc1 (stereo not given),18.3% (inactive),–
O=C(c1cccs1)N1C[C@H](n2cc(C3CC3)nn2)[C@@H](O)C[C@@H]1c1ccccc1,14.6% (inactive),–
C#Cc1cc(N2CCN(C(=O)c3ccoc3)CC2)n2nc(-c3cccc(Cl)c3)cc2n1,-66.7% (inactive),–
O=C(O)C1=C(C(=O)O)C2CCC1C2,12.3% (inactive),–
CCN(CC)C(=O)C1=C(C)N(Cc2ccc(C(C)(C)C)cc2)C(=O)C(CC(=O)NCc2cccc3ccccc23)C1 (stereo not given),4.29% (inactive),–
O=C(NCCS(=O)(=O)N1CCN(c2ccccc2)CC1)c1cc(=O)c2ccccc2o1,6.87% (inactive),–
CCN(CC)CCN(C(=O)c1ccc2c(c1)CCCC2)c1nc2c(OC)cccc2s1,-13.2% (inactive),–
C=CCn1nc(C(=O)OCC)cc1-c1sc(NC(=O)c2ccccc2)nc1C,2.38% (inactive),–
Cc1cccc(C(=O)C(O)(c2ccccc2)C2CCCCC2=O)c1 (stereo not given),21% (inactive),–
CCCCN1C(=O)C(CC(=O)NCc2cccs2)CC(C(=O)N2CCOCC2)=C1C (stereo not given),6.71% (inactive),–
Cc1ccc(S(=O)(=O)N2CCOCC2)cc1NC(=O)c1ccncc1,-8.16% (inactive),–
COc1ccc(NC2CCCN(C(=O)c3ccccc3-c3ncc[nH]3)C2)cc1 (stereo not given),12.6% (inactive),–
CC(C)NC(=S)NN=C1CCCCCCCCCCC1,–,3.16 µM (active)
COCCNC(=O)CSc1nc(N)c(NC(=O)c2ccco2)c(=O)[nH]1,12.7% (inactive),–
O=C(CSc1ncn[nH]1)Nc1nc2c(F)c(F)c(F)cc2s1,17.7% (inactive),–
CCCCCCn1c(=O)n2n(c1=O)C[C@]1(OC(=O)NCc3ccc(OC)c(OC)c3)CN(S(=O)(=O)c3ccc(C)cc3)C[C@]1(O)C2,-0.407% (inactive),–
CC1CCCC(NC(=O)COC(=O)c2ccccc2C(=O)N(C)C2CCCCC2)C1C (stereo not given),-0.167% (inactive),–
CCN(CC)C(=O)C1=C(C)N(Cc2ccc(OC)cc2)C(=O)C(CC(=O)NCCCCc2ccccc2)C1 (stereo not given),-20.6% (inactive),–

Compound,activation,Potency
CCN(CC)C(=O)C1=C(C)N(Cc2ccc(F)cc2)C(=O)C(CC(=O)NCc2cccc3ccccc23)C1 (stereo not given),13.7% (inactive),–
Cc1cccc(C(=O)N[C@H](C(=O)NCc2cccs2)C(C)C)c1,2.9% (inactive),–
c1ccc2c(c1)nnn2-c1ccncc1,0.175% (inactive),–
CCc1nnc(NC(=O)[C@@H](NC(=O)c2cccc(C)c2)C(C)C)s1,-7.54% (inactive),–
OCC1OC(n2cnc3c(N4CCCC4)ncnc32)C(O)C1O (stereo not given),28% (inactive),–
O=C(CN1C(=O)NC2(CCc3ccccc32)C1=O)NC1CCCCC1 (stereo not given),-11% (inactive),–
C[C@H]1CN([C@@H](C)CO)C(=O)CCCn2nncc2CO[C@@H]1CN(C)S(=O)(=O)c1cccc(C#N)c1,13.4% (inactive),–
CSc1ncnc2c1ncn2CCCNCc1cccs1,-9.79% (inactive),–
COC(=O)C[C@H]1C[C@@H]2c3cc(NC(=O)Nc4ccccc4)ccc3O[C@@H]2[C@@H](CO)O1,-4.07% (inactive),–
CC(=NNC(N)=O)C1CC2CCC1CC2 (stereo not given),20.4% (inactive),–
Cc1ccc(NC(=O)c2ccco2)cc1,-15.4% (inactive),–
Cc1ccc(S(=O)(=O)N2C[C@H]3n4c(=O)ccc(=O)n4C[C@H](OC(=O)NC4CCCC4)[C@@]3(O)C2)cc1,2.66% (inactive),–
C[C@@H]1CN([C@H](C)CO)C(=O)CCCn2nncc2CO[C@@H]1CN(C)S(=O)(=O)c1cccc(C#N)c1,7.94% (inactive),–
CC1(C)CN(CCc2ccccc2)C(=O)[C@H]1CC(=O)Nc1ccc(Br)cc1,-10.9% (inactive),–
C[C@@H]1CN([C@H](C)CO)S(=O)(=O)c2ccc(C#CC3CCCCC3)cc2O[C@H]1CN(C)C(=O)Cc1ccncc1,-44.2% (inactive),–
Cc1ccc([C@H]2C[C@H](O)[C@@H](n3cc(COC(=O)c4ccccc4)nn3)CN2C(=O)C2CCCCC2)cc1,12.2% (inactive),–
Cc1ccc([C@H]2N[C@]3(CCCN(CC4CCCCC4)C3=O)[C@H]3C(=O)N(Cc4ccccc4)C(=O)[C@@H]23)cc1,-6.15% (inactive),–
N#CCCN(C(=O)Nc1ccc(Cl)c(Cl)c1)C1CCCCC1,27.3% (inactive),–
COc1ccc(OC)c(C(=O)NC2CCCc3c2cnn3-c2cc(C)cc(C)c2)c1 (stereo not given),0.675% (inactive),–
COc1ccc(NC(=O)c2cc(=O)[nH]c3ccccc23)cc1S(=O)(=O)N1CCOCC1,-4.2% (inactive),–
Cc1sc2nc(-c3ccccc3F)oc(=O)c2c1C,-16.1% (inactive),–
CCc1ccccc1NC(=O)CN1CCN(C(=O)c2cc(C3CC3)nn2-c2ccccc2)CC1,2.65% (inactive),–
